Bioassay records (PubChem)
Many of the other results were omitted from the sample, so hits are more common in it than they were.
Dicer processing – inhibitors of Dicer pre-microRNA processing, primary screen, biochemical, cat-ELCCA, chemiluminescence. cat-ELCCA pre-miR-21 Dicer processing; stronger effect = higher value. z-score at 25 µM. AID 1347074, 2019. 6% of 47,000 active; in the data active means z-score above about 3, passing the limit was not always enough;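 further: higher signal means more uncleaved substrate so more Dicer inhibition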
Target sequence (Q9UPY3 whole entry, looked up): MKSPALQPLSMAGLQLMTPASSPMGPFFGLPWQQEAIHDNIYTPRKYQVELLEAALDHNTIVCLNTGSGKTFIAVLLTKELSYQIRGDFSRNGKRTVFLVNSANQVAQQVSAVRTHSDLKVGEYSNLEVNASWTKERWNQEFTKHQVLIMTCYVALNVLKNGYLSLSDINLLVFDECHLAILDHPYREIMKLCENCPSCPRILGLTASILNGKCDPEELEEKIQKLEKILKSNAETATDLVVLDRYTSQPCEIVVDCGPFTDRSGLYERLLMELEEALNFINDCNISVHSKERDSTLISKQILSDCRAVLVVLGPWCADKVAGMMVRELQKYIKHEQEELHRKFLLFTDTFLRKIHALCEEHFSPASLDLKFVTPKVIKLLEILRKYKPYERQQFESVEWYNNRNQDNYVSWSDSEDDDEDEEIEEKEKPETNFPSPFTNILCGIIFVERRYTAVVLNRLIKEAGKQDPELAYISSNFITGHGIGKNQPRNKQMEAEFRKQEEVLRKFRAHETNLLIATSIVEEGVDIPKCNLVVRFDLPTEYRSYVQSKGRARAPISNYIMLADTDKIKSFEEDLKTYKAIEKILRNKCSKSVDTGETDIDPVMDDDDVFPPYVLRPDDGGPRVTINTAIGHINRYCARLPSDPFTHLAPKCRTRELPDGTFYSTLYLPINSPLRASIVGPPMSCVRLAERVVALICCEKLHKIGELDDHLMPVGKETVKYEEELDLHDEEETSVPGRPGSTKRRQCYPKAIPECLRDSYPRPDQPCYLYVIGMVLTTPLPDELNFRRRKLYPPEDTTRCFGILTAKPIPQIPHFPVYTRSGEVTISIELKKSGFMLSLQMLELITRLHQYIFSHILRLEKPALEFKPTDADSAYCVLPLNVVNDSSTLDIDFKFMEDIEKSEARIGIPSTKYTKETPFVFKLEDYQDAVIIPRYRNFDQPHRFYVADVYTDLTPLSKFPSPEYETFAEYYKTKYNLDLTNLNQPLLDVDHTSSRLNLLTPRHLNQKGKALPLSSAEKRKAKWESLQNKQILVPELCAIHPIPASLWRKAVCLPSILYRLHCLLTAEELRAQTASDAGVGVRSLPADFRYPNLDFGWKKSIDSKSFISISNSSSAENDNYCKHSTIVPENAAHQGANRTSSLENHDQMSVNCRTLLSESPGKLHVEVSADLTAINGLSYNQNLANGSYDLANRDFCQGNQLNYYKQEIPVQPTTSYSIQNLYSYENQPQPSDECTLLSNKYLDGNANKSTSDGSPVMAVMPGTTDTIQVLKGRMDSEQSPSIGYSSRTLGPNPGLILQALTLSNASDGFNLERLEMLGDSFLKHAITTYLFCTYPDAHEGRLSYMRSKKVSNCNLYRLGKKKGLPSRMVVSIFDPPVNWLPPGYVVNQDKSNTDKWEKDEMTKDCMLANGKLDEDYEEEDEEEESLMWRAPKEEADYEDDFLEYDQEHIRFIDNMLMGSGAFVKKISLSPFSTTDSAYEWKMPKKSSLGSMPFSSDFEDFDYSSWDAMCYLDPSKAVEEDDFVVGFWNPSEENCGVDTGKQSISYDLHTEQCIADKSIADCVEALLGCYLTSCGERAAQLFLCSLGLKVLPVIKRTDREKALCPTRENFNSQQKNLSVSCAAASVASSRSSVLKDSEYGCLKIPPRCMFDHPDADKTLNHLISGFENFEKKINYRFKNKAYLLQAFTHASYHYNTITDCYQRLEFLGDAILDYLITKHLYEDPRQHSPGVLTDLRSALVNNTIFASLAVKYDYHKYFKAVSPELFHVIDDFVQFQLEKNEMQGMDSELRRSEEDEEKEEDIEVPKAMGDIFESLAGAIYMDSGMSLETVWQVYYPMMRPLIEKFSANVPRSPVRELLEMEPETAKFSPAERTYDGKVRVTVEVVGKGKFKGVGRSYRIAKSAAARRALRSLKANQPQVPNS
Each line names hits and unclear results; the compound was inactive in the other large screens.

c1ccc2c(c1)nc1n2CN(CCN2CCOCC2)CN1	Dicer processing 3.2
CCN(C(=O)c1ccc([N+](=O)[O-])o1)c1ccccc1	none
COc1ccc(-c2nc(-c3cc4ccc(C)cc4[nH]c3=O)no2)cc1OC	none
Cc1ccc(C(=O)CC2(O)C(=O)N(CCc3ccccc3)c3ccc(Cl)cc32)o1 (stereo unspecified)	Dicer processing 5.2
ON(Cc1cccc(C(F)(F)F)c1)Cc1cccc(C(F)(F)F)c1	none
CCOC(=O)C1=C(C)NC2=C(C(=O)CC(c3ccccc3)C2)C1c1ccccc1Cl (stereo unspecified)	Dicer processing 3.7
CCOC(=O)C1(C(F)(F)F)N=C(N2CCOCC2)Oc2c1c(C)nn2-c1ccccc1 (stereo unspecified)	none
Cc1nc2ncccn2c1-c1csc(Nc2ccc(O)cc2)n1	none
CCSc1nnc2c(n1)OC(c1ccc(O)c(OC)c1)Nc1ccccc1-2 (stereo unspecified)	none
COC(=O)C(C#N)=C(SC)SC	none
CSc1ccc(CN2CCN(S(=O)(=O)c3ccc4ccccc4c3)CC2)cc1	Dicer processing 3.4
Cc1sc(NCc2ccccc2O)nc1-c1ccccc1	none
CN(C)S(=O)(=O)c1ccc(C(=O)Nc2nnc(-c3ccc(Br)cc3)s2)cc1	Dicer processing 3.16
CC1CN(c2nc3ccccc3nc2SCC(=O)N2CCN(C3CCCCC3)CC2)CC(C)O1 (stereo unspecified)	none
CC(C)(C)C(=O)/C(C#N)=C/Nc1ccc(Cl)cn1	none
CCOC(=O)c1cnc(SCc2c(C)cc(C)cc2C)nc1C(F)(F)F	none
CC(C)NC(=O)CCSc1nc(-c2ccco2)cc(C(F)(F)F)n1	none
CCOC(=O)c1sc(-c2ccc(C)cc2)nc1O	none
O=C(CSc1nc2ccccc2o1)c1ccc(Cl)cc1	none
CC(C)(C)c1cc(Oc2ccc([N+](=O)[O-])cn2)ccc1Oc1ccc([N+](=O)[O-])cn1	none
COc1ccc(C2=NN(C(=O)CCCC(=O)O)C(c3ccc(F)cc3)C2)cc1OC (stereo unspecified)	Dicer processing 3.78
Cc1[nH]nc(-c2ccc(O)cc2O)c1Oc1ccccc1	none
O=S(=O)(CCN(Cc1cccs1)C(=S)Nc1cccc(F)c1)c1ccc(Cl)cc1	none
O=C(N/N=C/c1cccc2ccccc12)N/N=C/c1cccc2ccccc12	none
Nc1nc(-c2cccnc2)nn1C(=O)c1ccc(Cl)cc1	none
COc1ccc(/C(O)=C2/C(=O)C(=O)N(CCN3CCOCC3)C23C(=O)N(C)c2ccccc23)cc1 (stereo unspecified)	Dicer processing 3.5
COc1cccc(NC(=S)C(C#N)C(=O)N2CCC(C)CC2)c1 (stereo unspecified)	none
O=[N+]([O-])c1ccc(Sc2c(-c3ccccc3)nc3sc4ccccc4n23)cc1	none
CN1CCCC12NCCc1c2[nH]c2ccccc12 (stereo unspecified)	none
O=C(Nc1cncc(C#Cc2ccccc2)c1)Nc1ccccc1Cl	none
Cc1cc(C)c(C(=O)CC2(O)C(=O)N(C)c3ccccc32)c(C)c1 (stereo unspecified)	none
CCCS(=O)(=O)c1c(S(=O)(=O)CCC)c2ccc(C(N)=O)cn2c1C(=O)c1ccc(F)cc1	none
O=C(OCc1nc2ccccc2s1)c1ccc([N+](=O)[O-])o1	none
CCOC(=O)CN(C(=O)COc1nc(-c2ccccc2)cc(C)c1C#N)c1cccc(OC)c1	none
N/C(=N/OC(=O)Nc1cccc(C(F)(F)F)c1)C1COc2ccccc2O1 (stereo unspecified)	none
COc1ccc(O)c(C(=O)CC(=O)c2ccc(F)cc2)c1	none
CCOC(=O)c1c(NC(=O)Nc2cccc(C(F)(F)F)c2)sc2c1CCC(C)C2 (stereo unspecified)	none
CCC(=O)Oc1ccc2c(=O)c(Oc3ccccc3Br)coc2c1	Dicer processing 4.29
O=C(O)C(c1ccccc1)C1CCCC1 (stereo unspecified)	none
O=C(Nc1ccc(Oc2ccc(NC(=O)c3ccccc3Cl)cc2)cc1)c1ccccc1Cl	none
O=c1[nH]c2cc(Cl)ccc2c(-c2ccccc2)c1Sc1nnnn1-c1ccccc1	none
Fc1cccc(CN2CCN(C3CCCCC3)CC2)c1	none
N#CCC(=O)NNC(=S)NC1CCCCCC1	none
CC(C)(C)OC(=O)/C(C#N)=C/c1ccc(C(F)(F)F)cc1	none
COc1ccc(OC)c(Nc2nc3nonc3nc2Nc2cccc(Br)c2)c1	none
S=c1[nH]nc(Cc2ccccc2)n1-c1ccc(Cl)cc1	none
CCOC(=O)CSc1nc(C2CC2)cc(-c2ccccc2)c1C#N	Dicer processing 3.72
Nc1ccc2oc(-c3ccc(F)cc3)nc2c1	Dicer processing 3.69
CCOC(=O)C12CCCC(C(=O)OCC)(CC1=O)C(=O)C2	none
CCN(CC)c1ccc(Nc2nc(-c3cccnc3)cs2)cc1	none
COc1ccc(C2CC(C(F)(F)F)n3nc(C(N)=O)cc3N2)cc1OC (stereo unspecified)	none
COC(=O)C12CCCC(C(N)=O)(CCC1)C2	none
Cc1cc(=O)n2ncnc2n1CC(=O)N/N=C/c1ccc(Cl)cc1	none
CC(C)(C)C(=O)Nc1nnc(-c2ccc(Br)cc2)s1	none
COC(=O)Oc1ccc2c(=O)c(Oc3cccc(C)c3)c(C(F)(F)F)oc2c1	none
Cc1ccc(Cl)c2c1NC(=O)C2(O)CC(=O)c1ccccc1 (stereo unspecified)	none
CCn1c2ccccc2c2cc(CN3CCN(S(C)(=O)=O)CC3)ccc21	Dicer processing 5.43
CCCCNc1nc2c(c(=O)[nH]c(=O)n2C)n1CCC(C)C	none
Cc1cccc(C)c1NC(=S)NNC(=O)c1ccccc1Cl	none
COC(=O)C1=C(C)NC2=C(C(=O)CC(c3ccc(OC)c(OC)c3)C2)C1c1ccc(SC)cc1 (stereo unspecified)	none
COC(=O)CSCC(=O)Nc1ncc2c(n1)CC(C)(C)CC2=O	none
CN(C)C(=O)Cc1c[nH]c2ccccc12	none
NNC(=O)Cn1nc2n(c1=O)-c1ccccc1SC2	Dicer processing 4.14
CC1=C(C(N)=O)C(c2ccc(Cl)cc2)n2nc(-c3ccc(N(C)C)cc3)nc2N1 (stereo unspecified)	none
Cc1nnsc1C(=O)NN(C)c1cnc2ccccc2n1	none
Cc1cc2nc(-c3cc(N)ccc3Cl)oc2cc1C	none
Cc1noc(-c2ccc(C(F)(F)F)cc2)c1C(=O)NN	none
C=CCSc1nsc(SCC(=O)c2ccc([N+](=O)[O-])cc2)c1C#N	none
CCOC(=O)c1sc(SCc2ccc(Cl)cc2)c(S(=O)(=O)C(C)C)c1-n1cccc1	none
N#Cc1cnn(C(=O)c2cccs2)c1C1CC1	none
COc1ccc(CNCc2ccc(Br)cc2)c(OC)c1	none
O=C1C(=O)N(CCCN2CCOCC2)C(c2ccc(Cl)cc2)/C1=C(\O)c1ccc(F)cc1 (stereo unspecified)	none
Cc1ccc2nc(-c3ccc(N)cc3)oc2c1	none
Cn1nc(C(C)(C)C)cc1NC(=O)Nc1ccc(OCc2ccccc2)cc1	Dicer processing 4.34
COC(OC)c1nc(SCC(=O)Nc2cccc(Cl)c2)ncc1C(=O)O	none
CCOC(=O)c1c(/C=C2\C(=O)Nc3ccccc32)c(C)n(Cc2cccs2)c1C	none
COC(=O)c1cc(=O)n2c(c1C(=O)c1cccs1)SCC2	Dicer processing 6.8
O=C(O)/C=C/C(=O)NCc1ccc(F)cc1	none
COC(=O)c1c(C)oc2ccc(O)cc12	none
c1ccc(CN2CCN(C3CCCC3)CC2)cc1	none
Cc1ccc(S(=O)(=O)Nc2cccc3ccccc23)cc1	none
COc1ccc(CN2CCN(Cc3cc(Br)ccc3O)CC2)c(OC)c1	Dicer processing 4.5
CCN(CC)C(=O)Oc1ccc(Br)cc1C(=O)Nc1cc(Cl)cc(Cl)c1	none
Cc1coc(C)c1C(=O)CC1(O)C(=O)N(C)c2ccccc21 (stereo unspecified)	Dicer processing 3.4
CCn1c[n+](CC(O)COc2ccccc2)c2ccccc21 (stereo unspecified)	none
COC(=O)C1=NN(c2ccc(C)cc2)C2C(=O)N(c3ccc(Cl)cc3)C(=O)C12 (stereo unspecified)	none
COc1cccc(-c2nnc(SCc3ccc(Br)cc3)o2)c1	none
O=C(c1ccc(N2C(=O)C3CC=C(Cl)CC3C2=O)cc1)N1CCOCC1 (stereo unspecified)	Dicer processing 4.5
O=C(CC(Sc1ccc(Cl)cc1)c1ccc(Cl)cc1)c1ccccc1 (stereo unspecified)	none
Cc1cc(O/C=C/C(=O)c2ccc(Br)cc2)ccc1Cl	none
